The values that follow come from PubChem BioAssay AID743449 (Broad Institute, 2014).

Among all 9,900 compounds or so, about 90 (0.9%) were called active. Not shown: some 2% with an inconclusive outcome. Only a selection was taken, and actives are over-represented in it overall. Unmarked numbers belong to inactive results.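 How the source made its calls: active means mean normalized replicate activity at least 50 and at least half of replicates each reaching 50; inconclusive means only one of the two criteria met; inactive means neither criterion met.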

A short description of this test: reduction of CTGF mRNA in DLD1 cells – DLD1 colon cancer cells, RT-qPCR, single point, primary screen (AID 743449).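 Further: 0% = neutral control wells and 100% = dasatinib control wells; higher means stronger suppression of CTGF expression like dasatinib.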 To be noted: 24 h, at 12.5 µM, active compounds read high.
For orientation: inhibition means the drop in the measured response relative to a control, in per cent. As to `COc1ccc2c3c(n(C)c2c1)[C@@H](CO)N(C(C)=O)CC31CN(S(=O)(=O)c2ccccc2)C1`, the inhibition is 1.07%.

Take `C[C@@H]1CN([C@@H](C)CO)C(=O)c2ccccc2-c2ccccc2CO[C@@H]1CN(C)Cc1ccccc1C(F)(F)F`: the inhibition was -64.4%.

As for `C[C@@H]1CN([C@@H](C)CO)C(=O)c2ccccc2-c2ccccc2CO[C@@H]1CN(C)Cc1ccc(Oc2ccccc2)cc1`, the inhibition was 44.4%.

Regarding `CC(C)(C)[S@](=O)N1Cc2cc(C(=O)NCCN3CCCC3)nc(-c3cccc(-c4ccc(C#N)cc4)c3)c2[C@@H]1CCO`, the inhibition was 29.4%.

Take `C[C@@H](NC(=O)C[C@@H]1C[C@H]2c3cc(NS(=O)(=O)c4ccc(F)cc4)ccc3O[C@H]2[C@@H](CO)O1)c1ccccc1`: the inhibition was -0.447%.

For the compound `CCNC(=O)c1cc2c(c(-c3cccc(-c4ccccc4F)c3)n1)[C@@H](CCO)N(C(=O)CC1CC1)C2`, the inhibition is 59.3% (active).

`CC(=O)N1CCCCN2[C@@H](CO)[C@H](c3ccc(-c4ccccc4)cc3)[C@@H]2C1`: the inhibition was 62% (active).

In the case of `CCCNC(=O)N1C[C@@H]2[C@H](c3ccccc31)[C@@H](CO)N2Cc1cccc(OC)c1`, the inhibition was -37.6%.

`O=C(Nc1ccc2c(c1)[C@H]1C[C@@H](CC(=O)N3CCc4ccccc4C3)O[C@H](CO)[C@H]1O2)c1ccc2c(c1)OCO2`: the inhibition is 56.2% (active).

Take `CCCN1C[C@@H](C)[C@H](OC)CN(C)C(=O)c2cc(NS(=O)(=O)c3ccccc3)ccc2OC[C@@H]1C`: the inhibition is -22.6%.

As to `COc1ccc2c3c(n(C)c2c1)[C@H](CO)N(Cc1ccncc1)CC31CN(C(=O)Nc2cccc(F)c2)C1`, the inhibition was 46.1%.

As to `COc1ccccc1-c1ccc2c(c1)[C@H]1[C@H](CCN1S(=O)(=O)c1ccc(C)cc1)[C@@H](CO)N2`, the inhibition is 17.3%.

For `COc1ccc([C@H]2C/C=C\C[C@@H](c3ccc4c(c3)OCO4)NC(=O)[C@@H](c3ccccc3)CC(=O)N2)c(OC)c1`, the inhibition is 58.4% (active).

For the compound `CN1[C@H](C(=O)Nc2nccs2)[C@@H](CO)[C@@H]2Cn3c(ccc(-c4ccccc4F)c3=O)[C@@H]21`, the inhibition is -2.79%.

Turning to `CCCC#Cc1ccc2c(c1)O[C@@H](CN(C)Cc1ccccn1)[C@@H](C)CN([C@@H](C)CO)S2(=O)=O`, the inhibition is -16.9%.

As to `O=C(CC1CC1)N1CC(=O)N2[C@H](C1)[C@H](c1ccc(C#Cc3cccc(F)c3)cc1)[C@@H]2CO`, the inhibition was 23.8%.

With `CC(C)(C)S(=O)N1Cc2cc(C(=O)NCc3ccc(Oc4ccccc4)cc3)nc(-c3cccc(-c4cccc(F)c4)c3)c2[C@@H]1CCO` (some centres undefined), the inhibition was 9.98%.

For the compound `C[C@H]1CC=CC[C@H](c2cccc(Cl)c2)NC(=O)[C@H](Cc2ccccc2)N(C)C(=O)c2ccccc2O1` (mixture of isomers), the inhibition is -228%.

Regarding `O=C(Nc1ccccc1)[C@H]1[C@H](CO)[C@H]2Cn3c(cccc3=O)[C@@H]1N2C(=O)c1ccc(F)cc1`, the inhibition was 11.4%.

Turning to `CN1c2ccc(Br)cc2[C@@H]2[C@@H](CCN2S(=O)(=O)c2ccccc2F)[C@@H]1CO`, the inhibition was 9.29%.

With `CO[C@@H](CN(C)S(=O)(=O)c1ccc(C)cc1)[C@@H](C)CN([C@H](C)CO)S(=O)(=O)c1cccc(Cl)c1`, the inhibition was 74.7% (active).

With `C[C@H](CO)N1C[C@H](C)[C@H](CN(C)Cc2ccccc2C(F)(F)F)OCc2ccccc2-c2ccccc2C1=O`, the inhibition was 26.5%.

For `C[C@@H]1CCCCO[C@H](CN(C)Cc2ccncc2)[C@H](C)CN([C@H](C)CO)C(=O)c2cc(NC(=O)Cc3ccccc3)ccc2O1`, the inhibition was 7.17%.

Turning to `C/C=C/c1cccc(-c2nc(C(=O)Nc3nccs3)cc3c2[C@@H](CCO)N(C(=O)NC(C)C)C3)c1`, the inhibition was 59.6% (active).

Take `C/C=C/c1cccc(-c2nc(C(=O)N3CCCCC3)cc3c2[C@H](CCO)N(C(=O)NC(C)C)C3)c1`: the inhibition is 1.73%.

Consider `COc1ccccc1C#Cc1ccc([C@@H]2[C@@H](C#N)N(C(=O)C3CCC3)[C@@H]2CO)cc1`, for which the inhibition was 21%.

For the compound `O=C(Nc1ccc(C(F)(F)F)cc1)Nc1ccc2c(c1)[C@@H]1C[C@H](CC(=O)N3CCc4ccccc4C3)O[C@@H](CO)[C@@H]1O2`, the inhibition was -25%.

In the case of `N#C[C@H]1[C@@H](c2ccccc2)[C@H](CO)N1C(=O)c1cc(Cl)cc(Cl)c1`, the inhibition was 26.8%.

In the case of `C[C@H]1CC=CC[C@@H](c2ccc(F)cc2)NC(=O)[C@H](Cc2ccccc2)N(C)C(=O)c2ccccc2O1` (mixture of isomers), the inhibition is 64% (active).

As to `CN1C(=O)c2cc(NC(=O)Nc3ccccc3Cl)ccc2OC[C@@H]2O[C@@H](CC(=O)O)CC[C@H]21`, the inhibition is -2.71%.

For the compound `C[C@H](CO)N1C[C@H](C)[C@@H](CN(C)Cc2cccc(C(F)(F)F)c2)OCc2cnnn2CCCC1=O`, the inhibition is -35.1%.

As to `CO[C@@H](CN(C)S(=O)(=O)c1ccc(C)cc1)[C@H](C)CN([C@H](C)CO)S(=O)(=O)c1cccc(Cl)c1`, the inhibition was 93.3% (active).

In the case of `CN1C(=O)c2cc(NC(=O)c3cccc(F)c3)ccc2OC[C@@H]2O[C@@H](CC(=O)NCc3ccccc3Cl)CC[C@@H]21`, the inhibition was 36%.

For `CN(C)C(=O)c1cc2c(c(-c3cccc(C4=CCCCC4)c3)n1)[C@@H](CCO)N(S(C)(=O)=O)C2`, the inhibition is -7.52%.

On to `Cc1ccc(S(=O)(=O)N2C[C@@H](O)COC[C@H]3O[C@@H](CC(=O)NCc4ccc5c(c4)OCO5)CC[C@@H]32)cc1`, for which the inhibition was 25.4%.

For `O=C(C[C@H]1CC[C@H]2[C@@H](COC[C@@H](O)CN2C(=O)c2ccc(F)cc2)O1)N1CCCCC1`, the inhibition is -4.99%.

As for `C[C@@H]1CN([C@@H](C)CO)C(=O)c2c(c3ccccc3n2C)-c2ccccc2CO[C@@H]1CN(C)Cc1cccc(C(F)(F)F)c1`, the inhibition was -39%.

For the compound `C[C@@H]1CN([C@@H](C)CO)C(=O)c2ccccc2-c2ccccc2CO[C@@H]1CN(C)S(=O)(=O)c1cn(C)cn1`, the inhibition is 63% (active).

Regarding `O=C(Nc1ccc(C(F)(F)F)cc1)Nc1ccc2c(c1)[C@H]1C[C@H](CC(=O)N3CCc4ccccc4C3)O[C@H](CO)[C@H]1O2`, the inhibition is 41.9%.

As to `COc1ccc(CN(C)C[C@H]2Oc3ccc(NC(=O)Nc4ccc5c(c4)OCO5)cc3CC(=O)N([C@@H](C)CO)C[C@@H]2C)cc1`, the inhibition was -64.7%.

As for `C[C@H](CO)N1C[C@H](C)[C@H](CN(C)C(=O)Nc2ccc(-c3ccccc3)cc2)OCc2ccccc2-c2ccccc2C1=O`, the inhibition was 28.1%.

In the case of `C[C@@H]1CN([C@H](C)CO)C(=O)Cc2cc(NS(=O)(=O)c3cccs3)ccc2O[C@@H]1CN(C)CC1CCCCC1`, the inhibition was 1.75%.

`CO[C@H](CN(C)S(=O)(=O)c1ccc(C)cc1)[C@H](C)CN([C@@H](C)CO)S(=O)(=O)c1cccc(Cl)c1`: the inhibition was 1.44%.

Take `CS(=O)(=O)N1CC(=O)N2[C@H](C1)[C@H](c1ccc(C#Cc3ccc(F)cc3)cc1)[C@@H]2CO`: the inhibition is -7.23%.

`CNC[C@@H]1Oc2c(NC(=O)Nc3cccc4ccccc34)cccc2C(=O)N([C@@H](C)CO)C[C@H]1C`: the inhibition was 17%.

On to `C[C@H](CO)N1C[C@H](C)[C@H](CN(C)C(=O)Nc2cccc(C(F)(F)F)c2)OCc2ccccc2-c2ccccc2C1=O`, for which the inhibition is 11.9%.

Turning to `Cn1cnc(S(=O)(=O)N[C@@H]2CC[C@H](CC(=O)NCC3CCCCC3)O[C@H]2CO)c1`, the inhibition was -20.2%.

Consider `COCC(=O)N1CC(=O)N2[C@H](CO)[C@H](c3ccc(C#CC4CC4)cc3)[C@H]2C1`, for which the inhibition is 25.9%.

As for `O=C1N[C@H](Cc2ccccc2)COCc2cnnn2CC[C@@H]1Cc1ccc(-c2ccccc2)cc1`, the inhibition was 10.4%.

Turning to `CCCN1C[C@H](C)[C@H](OC)CN(C)C(=O)c2cc(NC(=O)Nc3cccc(F)c3)ccc2OC[C@@H]1C`, the inhibition is 6.58%.

With `COc1ccc(-c2ccc([C@@H]3[C@@H](CO)N4C(=O)CN(C(=O)Cc5ccccn5)C[C@@H]34)cc2)cc1`, the inhibition is 16.8%.

`CNC[C@H]1Oc2c(NC(=O)Nc3cccc4ccccc34)cccc2C(=O)N([C@H](C)CO)C[C@@H]1C`: the inhibition was 50.9% (active).

In the case of `CO[C@@H](CN(C)Cc1cc(F)ccc1F)[C@@H](C)CN([C@H](C)CO)S(=O)(=O)c1ccc(C)cc1`, the inhibition was 14.9%.

`COCC#Cc1ccc([C@@H]2[C@@H](CO)N3CCCCN(C(=O)NC4CCCC4)C[C@@H]23)cc1`: the inhibition is -25.3%.

On to `CN1C(=O)c2cc(NC(=O)c3cccc(Cl)c3)ccc2OC[C@H]2O[C@@H](CC(=O)NC3CCCCC3)CC[C@H]21`, for which the inhibition was 19.3%.

Turning to `C[C@@H]1CN([C@@H](C)CO)C(=O)CCCn2nncc2CO[C@@H]1CN(C)C(=O)c1cc(-c2ccccc2)on1`, the inhibition is 55.9% (active).

Turning to `CCCC(=O)Nc1ccc2c(c1)C(=O)N(C)C[C@H](OC)[C@@H](C)CN(C(=O)c1ccccn1)[C@@H](C)CO2`, the inhibition is 25.7%.

For the compound `O=C(Nc1ccc(F)cc1)N1C[C@@H]2[C@H](c3ccccc31)[C@@H](CO)N2Cc1ccccc1Cl`, the inhibition is -18.1%.

`CN1C(=O)c2cc(NS(=O)(=O)c3ccccc3F)ccc2OC[C@@H]2O[C@H](CC(=O)NC3Cc4ccccc4C3)CC[C@@H]21`: the inhibition was -9.49%.

For `O=C([C@@H]1[C@@H](CO)[C@@H]2Cn3c(ccc(-c4ccc(F)cc4)c3=O)[C@@H]2N1Cc1cocn1)N1CCCCC1`, the inhibition is -1.91%.

With `CCc1nc(N2[C@@H](C#N)[C@@H](c3ccccc3-c3ccc(F)cc3)[C@@H]2CO)sc1C`, the inhibition is 10.1%.

Regarding `CC(C)(C)S(=O)N1Cc2cc(C(=O)NCc3ccc4c(c3)OCO4)nc(-c3cccc(-c4cccc(F)c4)c3)c2[C@@H]1CCO` (some centres undefined), the inhibition was 55.2% (active).
